Data published in ChEMBL document CHEMBL3988442, “University of Dundee, Small-Polar-MMV Screening Library” (2021).
The whole screen tested about 38,000 compounds, of which about 1,200 (3.2%) showed an effect of 50% or more. The median lay at about -58%. What follows is part of a selection rich in strong results, with near analogues and random picks from the rest.

Test system: Plasmodium falciparum
Experiment: Calibr Malaria Delayed Death Assay SOP
Type: functional, organism-based
Design: scale not given: in the data most compounds retested in dose-response had high values
Conditions: concentration 4.99e-06 (unit not given; other assays of the set use mol/L)

Compared with `CCOCC(=O)NCCc1nc(C2CC2)cc(C(F)(F)F)n1`, `COCC(=O)Nc1ccc2c(c1)C1(CCOCC1)CN2CCF.O=C(O)C(F)(F)F` is higher in “Percent Effect” value: -127.5% for the first, -73.75% for the second.

First: CCS(=O)(=O)N1CC(c2nc(-c3ccsc3)no2)C1
Second: CC(C)c1nc(C2CCCN(C(=O)CCn3ccccc3=O)C2)no1 (stereo not drawn)
The “Percent Effect” value of the first is lower: -143.6% for the first, -110.1% for the second.

First: Cc1cccnc1CNC(=O)N(CCCO)C1CCc2ccccc21 (stereo not drawn)
Second: CCN(C(=O)CN1CCCC1c1ccc(F)cc1)c1ccccc1C (stereo not drawn)
The “Percent Effect” value of the first is higher: -23.18% for the first, -25.99% for the second.

Going from `COc1c(CNC2CCc3cc(Cl)ccc32)c(C)nn1C` (stereo not drawn) to `COc1c(CNC2(c3ccc(Cl)cc3)CCC2)c(C)nn1C`, the “Percent Effect” value rises from 17.62% to 58.68%.

First: COc1c(CNC2(c3noc(C)n3)CCC2)c(C)nn1C.Cl
Second: COc1ncc(C2(O)CCN(Cc3cccc(F)c3F)CC2)c(OC)n1.Cl
The “Percent Effect” value of the first is higher: -62.55% for the first, -65.3% for the second.

Compared with `Cc1cc(C)n(-c2cccc(C(=O)Nc3n[nH]c(C4CCCO4)n3)c2)n1` (stereo not drawn), `CC(C)(C)c1n[nH]c(C2CN(C(=O)Cn3ccccc3=O)CCO2)n1` (stereo not drawn) is higher in “Percent Effect” value: -55.68% for the first, -54.87% for the second.

Going from `Cc1ccc(O)c(CNc2cccc(CN3CCSCC3)c2)n1` to `CC(C)(C)OC(=O)NC1CCCN(Cc2cccc(O)c2)C1` (stereo not drawn), the “Percent Effect” value rises from -16.46% to 51.54%.

Compared with `O=C(CCN1CCCC(CO)(CC2CC2)C1)NCc1cccc(Cl)c1` (stereo not drawn), `CC1(C)CN(CCC(=O)NCc2cccc(Cl)c2)CC[C@]1(C)O` is lower in “Percent Effect” value: 79.46% for the first, 51.99% for the second.

First: Cc1ccc(C(=O)O)cc1CNC(=O)CN1CC[C@](C)(O)C(C)(C)C1
Second: O=C(CCC(=O)NCc1cccc(Br)c1)NCCN1CCCC1
The “Percent Effect” value of the first is higher: -2.954% for the first, -111.7% for the second.

First: NC(=O)CN(CC(=O)NCc1cccc(Cl)c1)C1CCCC1
Second: OCC1(Cc2cccc(Cl)c2)CCCN(c2ncccn2)C1 (stereo not drawn)
The “Percent Effect” value of the first is higher: -61.22% for the first, -87.85% for the second.

First: CC(C)NC(=O)c1cc2c(s1)CCN2c1ncccn1
Second: CC(C)(C)OC(=O)N1CCCc2ccc(NCc3ncc[nH]3)cc21
The “Percent Effect” value of the first is lower: -26.36% for the first, 26.46% for the second.

Compared with `Cc1nc2n(n1)CC(NCc1c(Cl)ccc3cccnc13)CC2` (stereo not drawn), `Fc1cccnc1N1CCC(NCc2cccc3cn[nH]c23)C1` (stereo not drawn) is higher in “Percent Effect” value: -131.5% for the first, -62.75% for the second.

First: CC(=O)CSc1nnc2n1N=CN(c1cccc(Cl)c1)C2
Second: Cc1nc(CCCC(=O)Nc2cccc(N3CCNC3=O)c2)cs1
The “Percent Effect” value of the first is higher: -35.13% for the first, -207.5% for the second.

Going from `N#Cc1cccc(OCCN2CCCC2C(=O)Nc2nccs2)c1` (stereo not drawn) to `N#Cc1cccc(OCCN2CCCC2C(=O)N2CCSCC2)c1` (stereo not drawn), the “Percent Effect” value rises from -33.68% to 50.57%.

First: N#Cc1cccc(OCCN2CCC(C(=O)N3CCOCC3)CC2)c1
Second: CN(CCCC1CCCO1)C(=O)c1cccc(C#N)c1 (stereo not drawn)
The “Percent Effect” value of the first is higher: -57.78% for the first, -170.6% for the second.

Going from `CCc1nc(C)c(C(=O)N[C@@H]2c3ccccc3C[C@@H]2O)o1` to `CN(C)[C@@H]1CO[C@H](CNC(=O)Nc2ccccc2)[C@H]1O`, the “Percent Effect” value rises from -65.76% to -62.35%.

Going from `Cn1ccc(CN2CCC(c3ccccc3)CC2)cc1=O` to `O=C(O)CN1CCC(c2ccccc2)CC1`, the “Percent Effect” value falls from 20.97% to -86.8%.

Compared with `Cn1ncc2c(=O)[nH]c(CN3CCCC3c3cccs3)nc21` (stereo not drawn), `CN(C)c1nc(N)nc(CN2CCCC2c2cccs2)n1` (stereo not drawn) is higher in “Percent Effect” value: -14.29% for the first, 52.44% for the second.

Compared with `Oc1ccccc1CN1CCCCCC1c1cccs1` (stereo not drawn), `N#CCCN(Cc1ccco1)C(=O)CN1CCCC1c1cccs1` (stereo not drawn) is higher in “Percent Effect” value: -50.57% for the first, 2.269% for the second.

First: CN(C)c1nc(N)nc(CN2CCCC(c3ccccc3)CC2)n1 (stereo not drawn)
Second: CN(C)c1nc(N)nc(CN2CCC(c3ccccc3)CC2)n1
The “Percent Effect” value of the first is lower: 53.37% for the first, 80.66% for the second.

First: CN(C)c1nc(N)nc(CN2CCC(c3nc4ccccc4o3)CC2)n1
Second: Cc1nc(CC2CCCN(Cc3nc(N)c4ccccc4n3)C2)no1 (stereo not drawn)
The “Percent Effect” value of the first is lower: 8.177% for the first, 18.93% for the second.

First: COC(=O)c1cc(OCC2CCC2)cc(C(=O)N[C@H](C)C(N)=O)c1
Second: COC(=O)c1ccc(N2CCN(CC(=O)NC(N)=O)C(C)C2)cc1 (stereo not drawn)
The “Percent Effect” value of the first is lower: -189.7% for the first, -25.15% for the second.

Going from `CC(C)NC(=O)N1CCCC2(CC(C(=O)Nc3ccccc3)=NO2)C1` (stereo not drawn) to `O=C(NC[C@H]1OC[C@@H](NC2CCC2)[C@@H]1O)Nc1ccccc1`, the “Percent Effect” value falls from -67.17% to -143.1%.

First: COCCN(C)C[C@@H]1CN(C(=O)c2ccc(SC)cc2)C[C@@H]1CO
Second: COC(=O)c1ccc(C(=O)N2CCC(c3nnc(C)s3)CC2)cc1
The “Percent Effect” value of the first is higher: -5.304% for the first, -39.58% for the second.

Going from `COc1ccc(CCN(C)C(=O)CN2C(=O)OC[C@@H]2C(C)C)cc1OC` to `COc1ccc(OC)c(CN2CCC(c3cc(O)nc(C)n3)C2)c1` (stereo not drawn), the “Percent Effect” value rises from -25.4% to -6.514%.

Going from `CNC(=O)N1CCC(NC(=O)c2cnn(C)c2)CC1` to `CC(=O)N1CCCN(C(=O)NCc2cc[nH]n2)CC1`, the “Percent Effect” value rises from -113.2% to -10.61%.

First: NS(=O)(=O)c1cnn(CCC(=O)N(Cc2ccccc2)C2CC2)c1
Second: CCN(C(=O)CN1CCCC1Cc1ccccc1)c1ccccc1 (stereo not drawn)
The “Percent Effect” value of the first is lower: -42.03% for the first, 59.02% for the second.

Going from `CCOC(=O)NC1CCCN(Cc2ccc(-n3cncn3)c(C)c2)C1` (stereo not drawn) to `CC(C)(C)OC(=O)NC1CCCN(Cc2cccs2)C1` (stereo not drawn), the “Percent Effect” value rises from -7.286% to 25.55%.

Compared with `CCOc1ccc(C(=O)n2cccn2)cc1`, `c1ccc(OCc2nc(CNCCn3cccn3)cs2)cc1` is higher in “Percent Effect” value: -77.79% for the first, 20.38% for the second.

Compared with `O=C(c1ccc(F)cc1)N1CCOC(c2nc(-c3ncccn3)no2)C1` (stereo not drawn), `Nc1cc(N2CCCC(COc3ccc(F)cc3)C2)ncn1` (stereo not drawn) is higher in “Percent Effect” value: -155.2% for the first, -4.598% for the second.

First: O=C(O)C(F)(F)F.c1cnc(N2CCOC3(CCN(CC4CCOC4)CC3)C2)nc1 (stereo not drawn)
Second: Cn1cc(C2COC3(CCN(C(=O)c4ccccn4)CC3)C2)cn1.O=C(O)C(F)(F)F (stereo not drawn)
The “Percent Effect” value of the first is higher: -16.11% for the first, -70.09% for the second.

Compared with `CN1CCN(c2ccc(NC(=O)c3ccoc3)c(C(F)(F)F)c2)CC1`, `CN1CCN(c2ccc(NC(=O)c3cccs3)c(C(F)(F)F)c2)CC1` is higher in “Percent Effect” value: -45.74% for the first, 73.25% for the second.

Going from `CN1CCN(c2ccc(NC(=O)c3ccccn3)c(C(F)(F)F)c2)CC1` to `CN(C)c1ncc(NC(=O)c2ccccc2C(F)(F)F)cn1`, the “Percent Effect” value rises from -41.85% to -13.75%.

First: Cc1ccc(N2CCCC(NCc3cnc(C)s3)C2)nn1 (stereo not drawn)
Second: Cc1nc(C)n(CC2CCCN2CCCc2nc3ccccc3o2)n1 (stereo not drawn)
The “Percent Effect” value of the first is lower: -130.3% for the first, -41.56% for the second.

First: CC(C)[C@@H]1CN(C2CCN(Cc3ccccc3)CC2)C[C@H]1NS(C)(=O)=O
Second: N#CCCN(C(=O)CN1CCCC1C1CCCCC1)c1ccccc1 (stereo not drawn)
The “Percent Effect” value of the first is lower: 2.556% for the first, 50.3% for the second.

Compared with `CC(c1ccncc1)N(C)S(C)(=O)=O` (stereo not drawn), `CC(C(=O)Nc1cccc(Cl)c1SC(F)F)S(C)(=O)=O` (stereo not drawn) is lower in “Percent Effect” value: -81.75% for the first, -87.5% for the second.

Going from `COc1ncccc1C1CC(=O)Nc2cc(NS(C)(=O)=O)ccc21` (stereo not drawn) to `CS(=O)(=O)c1ccc(CNC(=O)NCc2cc[nH]n2)cc1`, the “Percent Effect” value rises from -136.9% to -45.13%.

Compared with `Cc1cc(C)cc(S(=O)(=O)NCC2CNCCOC2)c1` (stereo not drawn), `Cc1ccc(S(=O)(=O)NCC2CNCCOC2)cc1Cl` (stereo not drawn) is higher in “Percent Effect” value: 6.797% for the first, 47.92% for the second.

Going from `Cc1cc(S(=O)(=O)NCC2CNCCOC2)c(C)cc1Cl` (stereo not drawn) to `CC(C)Cc1cc(C(=O)NCC2CCCN(Cc3ccco3)C2)on1` (stereo not drawn), the “Percent Effect” value falls from 75.13% to -23.35%.

First: Cc1ccccc1CCC1CCCN(C(=O)Cc2cc(=O)[nH]c(N)n2)C1 (stereo not drawn)
Second: Cc1cc(C2CCCN2CC(=O)N(CCC#N)c2ccccc2F)on1 (stereo not drawn)
The “Percent Effect” value of the first is higher: -123.2% for the first, -128.3% for the second.

Compared with `Cc1cnn(CCNCc2csc(COc3ccccc3)n2)c1`, `Cc1cnn(CCCNCc2csc(COc3ccccc3)n2)c1` is higher in “Percent Effect” value: 42.25% for the first, 70.2% for the second.

Compared with `COCCn1ccnc1C1CCN(C(=O)CSc2nnc(C)s2)CC1`, `O=C(O)CCCC(=O)N1CCC(c2noc3cc(F)ccc23)CC1` is lower in “Percent Effect” value: -110.9% for the first, -131.6% for the second.

Compared with `O=C(NC[C@H]1OC[C@@H](N(CC2CC2)CC2CC2)[C@@H]1O)Nc1ccccc1`, `CN(C(=O)CN1CCCC1Cc1ccccc1)c1ccccc1` (stereo not drawn) is lower in “Percent Effect” value: 64.49% for the first, 20.57% for the second.

Going from `CCC(O)(CNCc1ncc[nH]1)c1ccc(Br)cc1` (stereo not drawn) to `CCC(O)(CNCc1cc[nH]n1)c1ccc(Br)cc1` (stereo not drawn), the “Percent Effect” value rises from 65.85% to 76.25%.

Compared with `CCC(O)(CNCc1ccncc1)c1ccc(Br)cc1` (stereo not drawn), `CCN(C(=O)CN1CCCC1c1ccc(OC)cc1)c1ccccc1` (stereo not drawn) is higher in “Percent Effect” value: 3.807% for the first, 17.94% for the second.

Going from `O=C(c1cnccn1)N1C[C@@H]2CC[C@H](C1)N(S(=O)(=O)c1cccnc1)C2` to `CCS(=O)(=O)N1CCC2(CCN(C(=O)c3cccs3)CC2)CC1`, the “Percent Effect” value rises from -81.69% to -4.516%.

Compared with `CNS(=O)(=O)C1CCN(c2cc(C(C)C)nc(C(C)C)n2)C1` (stereo not drawn), `COc1ccc(N2CCN(C(=O)CCc3n[nH]c(C)n3)CC2=O)cc1` is lower in “Percent Effect” value: -29.56% for the first, -47.6% for the second.

First: Cc1ccc(C2CCCN2CC(=O)N(CCC#N)c2ccccc2)cc1 (stereo not drawn)
Second: N#CCCN(C(=O)CN1CCCC1c1ccccc1Cl)c1ccccc1 (stereo not drawn)
The “Percent Effect” value of the first is higher: 61.31% for the first, 38.72% for the second.

First: CC1CC(=O)c2cc(C(=O)N3CCc4ccccc43)c(=O)[nH]c2C1 (stereo not drawn)
Second: O=C(Cn1ccc2c(Cl)cccc21)N1CCCC1
The “Percent Effect” value of the first is lower: -103.7% for the first, -3.751% for the second.

Compared with `OCCNc1nc(Nc2ccccc2)c2nccnc2n1`, `CC(O)c1cccc(-n2c(CCC(=O)O)nc3ccccc32)c1` (stereo not drawn) is lower in “Percent Effect” value: -38.96% for the first, -169.3% for the second.

Going from `COc1ncc(C2(O)CCN(Cc3cc(F)ccc3F)CC2)c(OC)n1.Cl` to `Cl.Cl.OC(CN1CCN(Cc2cc(F)ccc2F)CC1)C1CC1` (stereo not drawn), the “Percent Effect” value rises from -42.34% to 0.4009%.

`COc1ccc(C)cc1CN1CCN(Cc2nccn2C)CC1` was tested, and the “Percent Effect” value was -87.98%.
